Where “and” joins values, the source holds several entries; their conditions need not be identical. Identical values can stand only once. Records with an inconclusive call do not appear. Calls of active or inactive are those of the source. How the source made its calls: active means hit-call score of the fitted dose curve at least 0.9, where 1 is the maximum; inconclusive means response in the unintended direction; inactive means score below 0.9.
Experiments:
[1] = target: bovine Gamma-Aminobutyric Acid Type A Receptor BDZ, alpha 5 site (GABARa5), GABRA5 (gene 523515) (UniProt Q08E50); experiment: NVS_LGIC_bGABARa5: NovaScreen (NVS) Ligand-Gated Ion Channel Assay for bovine Gamma-Aminobutyric Acid Type A Receptor BDZ, alpha 5 site (GABARa5) (AID 2283323)
Chain of bovine Gamma-Aminobutyric Acid Type A Receptor BDZ, alpha 5 site (GABARa5), GABRA5 (gene 523515) (Q08E50 whole entry, looked up): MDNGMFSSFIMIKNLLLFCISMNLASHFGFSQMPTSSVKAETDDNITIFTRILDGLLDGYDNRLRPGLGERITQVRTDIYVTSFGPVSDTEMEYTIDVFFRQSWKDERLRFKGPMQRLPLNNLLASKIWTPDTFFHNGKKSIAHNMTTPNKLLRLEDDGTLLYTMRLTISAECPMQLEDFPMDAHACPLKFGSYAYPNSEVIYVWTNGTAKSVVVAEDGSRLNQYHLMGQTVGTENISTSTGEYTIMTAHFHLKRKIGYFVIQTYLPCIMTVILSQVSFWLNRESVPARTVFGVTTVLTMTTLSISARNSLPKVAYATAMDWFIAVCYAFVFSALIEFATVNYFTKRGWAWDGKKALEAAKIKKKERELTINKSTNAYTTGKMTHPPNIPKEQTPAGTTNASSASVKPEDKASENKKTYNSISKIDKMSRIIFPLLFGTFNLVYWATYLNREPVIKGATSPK
Procedure: NVS_LGIC_bGABARa5 is a biochemical, single-readout assay that uses extracted gene-proteins from Bovine hippocampal membranes in a tissue-based cell-free assay. Measurements were taken 1 hour after chemical dosing in a 48-well plate.NVS_LGIC_bGABARa5 is one of one assay component(s) measured or calculated from the NVS_LGIC_bGABARa5 assay. It is designed to make measurements of radioligand binding, a form of binding reporter, as detected with scintillation counting signals by Filter-based radiodetection technology.Data from the assay component NVS_LGIC_bGABARa5 was analyzed into 1 assay endpoint. This assay endpoint, NVS_LGIC_bGABARa5, was analyzed in the positive analysis fitting direction relative to DMSO as the negative control and baseline of activity. Using a type of binding reporter, loss-of-signal activity can be used to understand changes in the binding as they relate to the gene GABRA5. Furthermore, this assay endpoint can be referred to as a primary readout, because the performed assay has only produced 1 assay endpoint. To generalize the intended target to other relatable targets, this assay endpoint is annotated to the ion channel intended target family, where the subfamily is ligand-gated ion channel. […]

[2] = target: rat Gamma-Aminobutyric Acid Type A Receptor, Non-Selective (GABAR-NonSelective), Gabra1 (gene 29705) (UniProt P62813); experiment: NVS_LGIC_rGABAR_NonSelective: NovaScreen (NVS) Ligand-Gated Ion Channel Assay for rat Gamma-Aminobutyric Acid Type A Receptor, Non-Selective (GABAR-NonSelective) (AID 2283326)
Chain of rat Gamma-Aminobutyric Acid Type A Receptor, Non-Selective (GABAR-NonSelective), Gabra1 (gene 29705) (P62813 whole entry, looked up): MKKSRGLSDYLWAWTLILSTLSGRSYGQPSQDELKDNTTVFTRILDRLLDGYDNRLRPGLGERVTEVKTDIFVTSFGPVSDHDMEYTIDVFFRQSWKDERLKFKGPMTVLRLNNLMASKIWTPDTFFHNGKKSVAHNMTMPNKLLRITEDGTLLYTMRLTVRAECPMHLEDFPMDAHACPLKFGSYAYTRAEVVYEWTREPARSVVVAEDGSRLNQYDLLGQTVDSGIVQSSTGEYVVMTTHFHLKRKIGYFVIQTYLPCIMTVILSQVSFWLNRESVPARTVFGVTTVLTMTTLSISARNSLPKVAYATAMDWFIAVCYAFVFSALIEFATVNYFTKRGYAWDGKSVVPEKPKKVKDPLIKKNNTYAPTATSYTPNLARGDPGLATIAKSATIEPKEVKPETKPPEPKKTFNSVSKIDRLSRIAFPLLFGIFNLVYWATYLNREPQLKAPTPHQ
How it was run: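 Compounds were first screened in duplicate at 25 uM, with actives run as singleton concentration series (max 50 uM). Binding of a radioligand to rat whole-brain GABA-A preparation was measured by filtration and scintillation counting after 1 h, DMSO baseline.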

[3] = target: human Constitutive Androstane Receptor (CAR), NR1I3 (gene 9970) (UniProt Q14994); experiment: NVS_NR_hCAR_Agonist: NovaScreen (NVS) Nuclear Receptor Binding Assay for human Constitutive Androstane Receptor Agonism (CAR) (AID 2283328)
Chain of human Constitutive Androstane Receptor (CAR), NR1I3 (gene 9970) (Q14994 whole entry, looked up): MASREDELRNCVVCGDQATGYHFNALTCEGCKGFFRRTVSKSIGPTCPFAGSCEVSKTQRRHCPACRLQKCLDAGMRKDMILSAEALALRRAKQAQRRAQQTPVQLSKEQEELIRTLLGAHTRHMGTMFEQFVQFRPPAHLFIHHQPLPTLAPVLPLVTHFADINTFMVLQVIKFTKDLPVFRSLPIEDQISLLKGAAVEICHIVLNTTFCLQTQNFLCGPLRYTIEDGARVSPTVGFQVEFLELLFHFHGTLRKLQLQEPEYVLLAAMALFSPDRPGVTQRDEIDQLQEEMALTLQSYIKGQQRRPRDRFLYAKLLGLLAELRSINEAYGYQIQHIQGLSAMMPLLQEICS
How it was run: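 Actives from a 25 uM duplicate screen were retested in singleton concentration series to 50 uM max. Biochemical TR-FRET assay on extracted CAR protein measured 1 h post-dose, with signal increase over DMSO control.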

[4] = target: human Androgen Receptor (AR), AR (gene 367) (UniProt P10275); experiment: NVS_NR_hAR: NovaScreen (NVS) Nuclear Receptor Binding Assay for human Androgen Receptor (AR) (AID 2283332)
Chain of human Androgen Receptor (AR), AR (gene 367) (P10275 whole entry, looked up): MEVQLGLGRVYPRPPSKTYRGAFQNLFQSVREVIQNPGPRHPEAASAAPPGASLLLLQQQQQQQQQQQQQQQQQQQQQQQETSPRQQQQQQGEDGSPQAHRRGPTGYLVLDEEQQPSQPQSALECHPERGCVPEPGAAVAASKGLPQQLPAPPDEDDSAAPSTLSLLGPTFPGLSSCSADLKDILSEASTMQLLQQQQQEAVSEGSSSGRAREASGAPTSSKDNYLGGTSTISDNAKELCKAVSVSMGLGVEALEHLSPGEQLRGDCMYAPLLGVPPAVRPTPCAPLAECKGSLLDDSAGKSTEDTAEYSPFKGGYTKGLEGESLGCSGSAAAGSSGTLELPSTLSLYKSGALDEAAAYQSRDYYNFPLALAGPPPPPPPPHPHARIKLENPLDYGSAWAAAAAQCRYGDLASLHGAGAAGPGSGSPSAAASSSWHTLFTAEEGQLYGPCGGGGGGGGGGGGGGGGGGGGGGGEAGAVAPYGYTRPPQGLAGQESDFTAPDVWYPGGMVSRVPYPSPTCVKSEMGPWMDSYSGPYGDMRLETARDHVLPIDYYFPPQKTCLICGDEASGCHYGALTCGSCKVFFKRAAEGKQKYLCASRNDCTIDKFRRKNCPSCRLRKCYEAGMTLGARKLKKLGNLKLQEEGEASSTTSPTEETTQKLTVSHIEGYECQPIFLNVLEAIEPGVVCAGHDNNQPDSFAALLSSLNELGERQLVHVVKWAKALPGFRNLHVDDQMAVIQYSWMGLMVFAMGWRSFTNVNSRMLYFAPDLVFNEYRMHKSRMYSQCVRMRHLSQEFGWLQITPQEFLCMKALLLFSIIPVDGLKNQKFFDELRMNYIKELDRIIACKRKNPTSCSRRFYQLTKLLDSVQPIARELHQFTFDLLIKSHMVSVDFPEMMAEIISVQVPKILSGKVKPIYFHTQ
How it was run: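 Actives from a duplicate 25 uM single-point screen went on to concentration series. Read-out after 20 h was scintillation counting of displaced radioligand in LnCAP extract, with DMSO as baseline.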

## CCC(C)(CC)c1cc(NC(=O)c2c(OC)cccc2OC)on1
[1]
  outcome: inactive

## Cc1cc2c3c(c1)C(c1ccccc1)=N[C@@H](NC(=O)c1ccncc1)C(=O)N3CC2
[1]
  AC50: 1.43 µM (active)

## CCCCCCOC(=O)c1ccccc1C(=O)OCCCCCC
[2]
  outcome: inactive

## O=C(O)C(F)(F)C(F)(F)C(F)(F)C(F)(F)C(F)(F)F
[3]
  outcome: inactive

## CCC(=O)O[C@H]1CC[C@H]2[C@@H]3CCC4=CC(=O)CC[C@]4(C)[C@H]3CC[C@]12C
[4]
  AC50: 26.8 nM (active) and 48 nM (active)

## CCOC(=O)C(O)(c1ccc(Cl)cc1)c1ccc(Cl)cc1
[4]
  AC50: 6.91 µM (active)

From PubChem BioAssay (EPA / NIEHS)
